# Among all 330,000 compounds or so, about 520 (0.16%) were called active. The sample holds actives, similar compounds and a random draw of the others, so the mix is not that of the screen.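 Rule for the calls: active = inhibition of at least 50% in every replicate; inconclusive = best replicate reaches 50% inhibition but some replicates fall short; inactive = the rest.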
# Target: Histone acetyltransferase RTT109 (Candida albicans (strain SC5314 / ATCC MYA-2876)) (UniProt Q5AAJ8)
# Assay: Rtt109-Vps75 histone acetyltransferase blockade – biochemical, ThioGlo CoA-SH fluorescence, plate reader, primary screen (AID 540336)
# Details: purified Rtt109/Vps75, ThioGlo CoA-SH fluorescence, 4 h; at 34.9 µM; active compounds read high
# Histone acetyltransferase RTT109 (Candida albicans (strain SC5314 / ATCC MYA-2876)), sequence (Q5AAJ8 whole entry, looked up): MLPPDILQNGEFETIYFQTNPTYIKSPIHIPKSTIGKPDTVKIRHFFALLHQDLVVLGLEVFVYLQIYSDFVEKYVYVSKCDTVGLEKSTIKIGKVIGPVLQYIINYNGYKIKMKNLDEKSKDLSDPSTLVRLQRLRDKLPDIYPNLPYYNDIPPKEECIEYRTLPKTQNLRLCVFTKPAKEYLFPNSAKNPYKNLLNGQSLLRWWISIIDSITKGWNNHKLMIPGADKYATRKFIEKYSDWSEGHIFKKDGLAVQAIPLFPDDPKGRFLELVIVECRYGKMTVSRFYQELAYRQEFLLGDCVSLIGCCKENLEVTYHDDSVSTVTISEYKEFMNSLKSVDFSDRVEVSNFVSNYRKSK
row,Compound,inhibition
1,O=C(CCCN1C(=O)/C(=C/c2cccs2)SC1=S)Nc1ccc(O)cc1,3.39% (inactive)
2,COc1ccccc1NC(=O)/C=C/C(N)=O,121% (active)
3,COc1ccc(C(=O)N(C)Cc2ccc(OC)c(OC)c2OC)cc1S(=O)(=O)N1CCOCC1,1.9% (inactive)
4,O=C(CCN1C(=O)/C(=C/c2cccs2)SC1=S)NNC(=O)c1cccc(O)c1,2.35% (inactive)
5,Cc1ccc(Cn2c(C)c3cnn(CC(=O)NCCN4CCOCC4)c(=O)c3c2C)cc1,4.07% (inactive)
6,O=C(O)c1ccc([N+](=O)[O-])cc1Sc1ccsc1,-13.5% (inactive)
7,O=C(O)c1ccc(S(=O)(=O)c2ccccc2)s1,-2.02% (inactive)
8,COc1ccc(CNC(=O)COC(=O)C2=Cc3ccccc3OC2)cc1,7.22% (inactive)
9,O=C(Nc1ccccc1Cl)O/N=C(/c1ccccc1)c1ccccn1,-0.825% (inactive)
10,Cc1cccc2sc(N(CCCN(C)C)C(=O)CCS(=O)(=O)c3ccccc3)nc12,30.9% (inactive)
11,CC(=O)OC1CCC2(C)C(=CCC3C4CC(=O)N(O)C(=O)C4(C)CCC32)C1 (stereo unspecified),1.39% (inactive)
12,CCC(=O)N(CCc1ccccc1)Cc1cc2cc(C)ccc2[nH]c1=O,54.1% (active)
13,COc1cc(/C=C/C(=O)OCC(=O)NC2CC2)cc(OC)c1OC,10.9% (inactive)
14,Cc1ccc(SC(CC(=O)c2ccc(C(C)(C)C)cc2)C(=O)O)cc1 (stereo unspecified),142% (active)
15,O=C(c1cccnc1)N(c1cc2sc(=O)oc2c2ccccc12)S(=O)(=O)c1ccccc1,101% (active)
16,O=C(c1ccc2c(c1)C(=O)N(Cc1ccncc1)C2=O)N1CCN(S(=O)(=O)c2ccc(OC(F)(F)F)cc2)CC1,5.03% (inactive)
17,CCOc1ccc(-n2c(SCC(=O)Nc3ccc(OC)cc3)nc3sc4c(c3c2=O)CCN(C)C4)cc1,11.2% (inactive)
18,Cc1cccc(NC(=S)N2CCC(C(=O)c3ccc(F)cc3)CC2)c1,-3.47% (inactive)
19,Cc1cc2c(cc1C)NC1(C[C@H]3CCC(=O)N4CC[C@@H](C1)[C@@H]34)C(=NC(C)(C)CC(C)(C)C)N2 (stereo partly specified),-1.37% (inactive)
20,Cc1ccc(S(=O)(=O)N2CCC(C(=O)N3CCCCCCC3)CC2)cc1,1.29% (inactive)
21,CC(C)C[C@H]1CN([C@@H](CC(C)C)CN2CCC[C@@H]2CN2C(=O)C(=O)NC[C@@H]2Cc2ccccc2)C(=O)C(=O)N1CCc1ccccc1,3.1% (inactive)
22,CCCCNC1(C#N)CCN(Cc2ccccc2)CC1,0.637% (inactive)
23,CCOC(=O)C1CCCN(C(=O)C2CCN(S(=O)(=O)c3ccc(Cl)c(C(F)(F)F)c3)CC2)C1 (stereo unspecified),10.8% (inactive)
24,CCCSc1nc2sc3c(c2c(=O)n1-c1ccc(OC)cc1)CCN(C)C3,0.409% (inactive)
25,CNc1nc(=O)n(C2CCCO2)cc1C (stereo unspecified),12.5% (inactive)
26,CC(C)(C)C(=O)Nc1cccc(-c2ccc[nH]2)n1,-1.5% (inactive)
